According to PubChem BioAssay:
Active and inactive are the calls of the source.

What was measured:
Albumin (Bos taurus) = Albumin (Bos taurus) (UniProt P02769); test: bovine serum albumin binders on microarray, profiling panel, artefact control for SMM control protein annotation, biochemical, small-molecule microarray, Alexa647 label, 635/667 nm fluorescence (AID 1118); conditions: BSA-A647 binding, fluorescence 635 nm, higher = more signal;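 further: score merges 667 nm emission intensity and signal-to-noise per printed compound spot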
[1] = small-molecule microarray binders of probe aXIP, primary screen, biochemical, NeuroSMM set, 635/667 nm fluorescence (AID 1119); conditions: higher = more signal, called active from +8 up or from −8 down;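 further: probe is the protein aXip251-270 applied at 1 µg/mL to compound-printed slides; binding of probe to printed compounds measured as 667 nm fluorescence plus signal to noise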
[2] = small-molecule binders of probe aNOTCH3, primary screen, biochemical, small-molecule microarray, 635/667 nm fluorescence (AID 1120); conditions: higher = more signal;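 further: probe is a biotin-tagged antibody raised against NOTCH3 rather than NOTCH3 protein; score merges spot fluorescence near 667 nm with spot signal to noise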
[3] = small-molecule binders of probe aNOTCH2, primary screen, biochemical, small-molecule microarray, 635/667 nm fluorescence (AID 1121); conditions: higher = more signal;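 further: score merges feature fluorescence read at 667 nm with its signal to noise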
[4] = molecular target: Carbonic anhydrase 2 (Homo sapiens) (UniProt P00918); test: CAII small-molecule binders, profiling panel, biochemical, small-molecule microarray, Alexa647-labelled CAII (AID 1122); conditions: CAII-A647 binding fluorescence, higher = more signal
[5] = COS7 lysate on small-molecule microarray, probe aHis, 635 nm (AID 1123); conditions: COS7 cell lysate, fluorescence, higher = more signal;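 further: z-score combines 667nm fluorescence intensity with signal-to-noise per printed compound spot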
[6] = compound binding in COS7 lysate, probe aLAP1, primary screen, cell lysate, small-molecule microarray (AID 1124); conditions: probe aLAP1, fluorescence, higher = more signal;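 further: lysate comes from COS7 cells expressing LAP1 and is applied at 0.3 µg/mL; score merges spot fluorescence near 667 nm with signal-to-noise over triplicate slides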
Sam68 (KHDRBS1) = test: Sam68 small-molecule binders, primary screen, biochemical, small-molecule microarray, 635 nm fluorescence (AID 1125); conditions: small-molecule microarray binding, higher = more signal;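 further: score merges 667 nm channel intensity with signal to noise over triplicate slides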
[7] = system: Chordin-like protein 2 (CHRDL2); test: CHRDL2 small-molecule binders, primary screen, biochemical, small-molecule microarray, 635 nm fluorescence (AID 1126); conditions: small-molecule microarray binding, fluorescence 635 nm; higher = more signal;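 further: printed compound slides probed with Chrdl2 protein at 4 µg/mL for 1 h at 4 C; score merges 667 nm emission intensity with signal to noise over three replicate slides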
[8] = molecular target: Concanavalin-A (Canavalia ensiformis) (UniProt P02866); test: ConA small-molecule binders, primary screen, artefact control for SMM control protein annotation, biochemical, small-molecule microarray, Alexa647 label, 635 nm (AID 1127); conditions: ConA-A647 binding fluorescence, higher = more signal;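 further: z combines 667 nm emission intensity with signal-to-noise across three replicate slides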
[9] = anti-His antibody binders, primary screen, artefact control for SMM control protein annotation, biochemical, small-molecule microarray, 635 nm fluorescence (AID 1128); conditions: anti-His Alexa647 antibody binding, higher = more signal;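 further: score merges feature fluorescence with signal-to-noise for each printed compound spot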
[10] = system: Human papillomavirus type 1a E7 protein (residues 1-88); test: HPV1a E7 small-molecule binders, primary screen, biochemical, small-molecule microarray, residues 1-88, 635 nm (AID 1129); conditions: small-molecule microarray binding, fluorescence 635 nm; higher = more signal
[11] = molecular target: Focal adhesion kinase 1 (Homo sapiens) (UniProt Q05397); test: small-molecule microarray binders of FAK, primary screen, biochemical, 635/667 nm fluorescence, BSA, DTT (AID 1130); conditions: PTK2 binding, 635 nm fluorescence, higher = more signal;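 further: composite of spot emission at 667 nm and signal to noise over triplicate slides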
[12] = system: Fibrinogen (Alexa647-labelled); test: fibrinogen binders on compound microarrays, profiling panel, artefact control for SMM control-protein annotation, biochemical, small-molecule microarray, 635/667 nm fluorescence (AID 1131); conditions: fibrinogen-A647 binding fluorescence, higher = more signal;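 further: z-score merges 667 nm fluorescence with per-spot signal-to-noise over triplicate slides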
[13] = molecular target: Follistatin (Homo sapiens) (UniProt P19883); test: follistatin binders on small-molecule microarrays, primary screen, biochemical, small-molecule microarray, 635/667 nm fluorescence (AID 1132); conditions: FST binding, 635 nm fluorescence, higher = more signal
[14] = molecular target: Fibroblast growth factor 2 (Homo sapiens) (UniProt P09038); test: FGF2 binders on small-molecule microarrays, primary screen, biochemical, small-molecule microarray, 635/667 nm fluorescence (AID 1133); conditions: small-molecule microarray binding, FGF2, fluorescence 635/667; higher = more signal
[15] = mitochondrial membrane potential change in A549 cells, profiling panel, cell-based, JC-1 fluorescence, basal, 24 h, 100 nL (AID 1138); conditions: higher = more signal;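 further: A549 lung adenocarcinoma cells under basal conditions with no added stimulus; test concentration not given here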
Lefty1 = Lefty1 binders on small-molecule microarrays, primary screen, biochemical, small-molecule microarray, 635/667 nm fluorescence (AID 1139); conditions: small-molecule microarray binding, fluorescence 635/667; higher = more signal
[16] = system: wheat germ agglutinin (Triticum aestivum), Alexa647-labelled; test: wheat germ agglutinin binders on compound microarrays, profiling panel, artefact control for SMM control-protein annotation, biochemical, small-molecule microarray, 635/667 nm fluorescence (AID 1140); conditions: WGA-A647 binding, 635 nm fluorescence, higher = more signal;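 further: score merges 667 nm feature emission with signal to noise over triplicate slides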
[17] = molecular target: Luciferin 4-monooxygenase (Photinus pyralis) (UniProt P08659); test: firefly luciferase enzyme inhibitors, primary screen, biochemical, luminescence, purified enzyme, 2006 set (AID 1141); conditions: SteadyGlo luminescence, 30 min, higher = more signal, called active from +8 up or from −8 down;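 further: cell-free assay with purified firefly luciferase at 100 ng per well in PBS; test concentration not given here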
Sequence of Luciferin 4-monooxygenase (Photinus pyralis) (P08659 whole entry, looked up): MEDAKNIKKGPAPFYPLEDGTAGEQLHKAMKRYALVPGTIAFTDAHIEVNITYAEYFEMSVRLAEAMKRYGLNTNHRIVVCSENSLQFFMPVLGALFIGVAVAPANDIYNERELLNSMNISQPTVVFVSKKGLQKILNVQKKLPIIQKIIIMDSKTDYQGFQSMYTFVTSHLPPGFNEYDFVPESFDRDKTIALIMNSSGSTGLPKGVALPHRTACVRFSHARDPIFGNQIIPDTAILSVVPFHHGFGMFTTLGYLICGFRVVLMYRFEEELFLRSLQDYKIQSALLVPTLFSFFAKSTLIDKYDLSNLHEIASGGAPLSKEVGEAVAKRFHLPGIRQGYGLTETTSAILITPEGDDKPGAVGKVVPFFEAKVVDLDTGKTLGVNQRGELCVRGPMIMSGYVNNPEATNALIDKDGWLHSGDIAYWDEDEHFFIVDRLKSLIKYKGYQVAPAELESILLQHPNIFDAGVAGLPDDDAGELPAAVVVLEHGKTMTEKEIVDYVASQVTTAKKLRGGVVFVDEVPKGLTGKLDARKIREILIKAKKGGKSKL

Sequence of Fibroblast growth factor 2 (Homo sapiens) (P09038 whole entry, looked up): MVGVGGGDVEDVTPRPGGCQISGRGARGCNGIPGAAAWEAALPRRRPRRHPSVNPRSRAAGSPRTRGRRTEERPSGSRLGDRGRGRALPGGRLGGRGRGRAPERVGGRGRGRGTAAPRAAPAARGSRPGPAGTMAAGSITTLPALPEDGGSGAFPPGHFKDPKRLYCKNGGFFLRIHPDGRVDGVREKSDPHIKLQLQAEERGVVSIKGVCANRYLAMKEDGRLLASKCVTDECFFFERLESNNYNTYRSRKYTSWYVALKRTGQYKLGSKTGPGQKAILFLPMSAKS
Sequence of Focal adhesion kinase 1 (Homo sapiens) (Q05397 whole entry, looked up): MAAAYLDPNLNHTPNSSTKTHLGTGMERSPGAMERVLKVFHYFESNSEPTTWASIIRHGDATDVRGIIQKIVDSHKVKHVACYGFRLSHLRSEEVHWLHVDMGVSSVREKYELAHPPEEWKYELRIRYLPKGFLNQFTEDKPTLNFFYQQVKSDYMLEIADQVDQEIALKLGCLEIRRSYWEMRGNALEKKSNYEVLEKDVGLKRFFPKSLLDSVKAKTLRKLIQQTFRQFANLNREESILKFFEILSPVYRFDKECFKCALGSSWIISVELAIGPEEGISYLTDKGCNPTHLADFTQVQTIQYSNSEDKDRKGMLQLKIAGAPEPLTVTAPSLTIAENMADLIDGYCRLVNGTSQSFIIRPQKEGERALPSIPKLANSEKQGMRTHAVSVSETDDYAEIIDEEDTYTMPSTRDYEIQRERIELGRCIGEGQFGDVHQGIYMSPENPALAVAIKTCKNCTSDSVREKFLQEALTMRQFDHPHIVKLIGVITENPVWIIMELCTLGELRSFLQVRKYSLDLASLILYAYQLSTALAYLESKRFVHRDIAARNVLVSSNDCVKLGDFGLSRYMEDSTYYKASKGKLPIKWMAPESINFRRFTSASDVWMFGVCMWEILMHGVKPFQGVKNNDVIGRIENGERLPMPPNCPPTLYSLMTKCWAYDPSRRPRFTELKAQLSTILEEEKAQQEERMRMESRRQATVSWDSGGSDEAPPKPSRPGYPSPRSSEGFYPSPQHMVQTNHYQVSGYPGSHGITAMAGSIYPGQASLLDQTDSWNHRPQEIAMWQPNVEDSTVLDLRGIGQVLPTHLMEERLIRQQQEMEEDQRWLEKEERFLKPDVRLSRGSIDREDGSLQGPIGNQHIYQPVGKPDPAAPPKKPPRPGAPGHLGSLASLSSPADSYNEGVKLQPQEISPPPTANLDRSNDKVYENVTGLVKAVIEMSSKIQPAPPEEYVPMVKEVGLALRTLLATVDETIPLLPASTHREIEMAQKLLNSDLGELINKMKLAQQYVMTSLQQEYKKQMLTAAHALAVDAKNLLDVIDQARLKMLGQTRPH
Sequence of Concanavalin-A (Canavalia ensiformis) (P02866 whole entry, looked up): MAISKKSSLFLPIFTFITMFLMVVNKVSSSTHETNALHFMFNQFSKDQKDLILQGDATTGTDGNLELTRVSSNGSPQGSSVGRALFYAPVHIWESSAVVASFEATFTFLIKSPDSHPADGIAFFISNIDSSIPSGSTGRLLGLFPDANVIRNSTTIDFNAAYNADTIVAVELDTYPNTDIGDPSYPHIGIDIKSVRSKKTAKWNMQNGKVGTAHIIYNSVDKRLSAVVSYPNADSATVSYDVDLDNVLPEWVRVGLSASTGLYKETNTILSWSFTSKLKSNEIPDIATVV
Sequence of Albumin (Bos taurus) (P02769 whole entry, looked up): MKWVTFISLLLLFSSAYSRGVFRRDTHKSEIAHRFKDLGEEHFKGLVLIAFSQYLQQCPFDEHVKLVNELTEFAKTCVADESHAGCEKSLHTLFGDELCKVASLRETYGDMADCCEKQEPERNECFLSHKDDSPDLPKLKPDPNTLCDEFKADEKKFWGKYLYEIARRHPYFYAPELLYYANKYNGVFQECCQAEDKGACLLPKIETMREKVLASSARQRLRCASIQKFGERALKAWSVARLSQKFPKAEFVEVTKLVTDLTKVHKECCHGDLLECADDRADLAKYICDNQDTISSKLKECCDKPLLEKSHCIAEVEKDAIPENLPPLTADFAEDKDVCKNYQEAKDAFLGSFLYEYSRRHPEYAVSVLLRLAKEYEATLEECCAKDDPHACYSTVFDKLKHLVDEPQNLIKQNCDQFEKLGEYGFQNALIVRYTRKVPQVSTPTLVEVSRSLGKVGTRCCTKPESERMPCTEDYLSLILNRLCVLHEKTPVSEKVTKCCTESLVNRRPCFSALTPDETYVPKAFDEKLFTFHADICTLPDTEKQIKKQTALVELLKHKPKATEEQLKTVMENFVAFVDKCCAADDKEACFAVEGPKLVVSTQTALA
Sequence of Follistatin (Homo sapiens) (P19883 whole entry, looked up): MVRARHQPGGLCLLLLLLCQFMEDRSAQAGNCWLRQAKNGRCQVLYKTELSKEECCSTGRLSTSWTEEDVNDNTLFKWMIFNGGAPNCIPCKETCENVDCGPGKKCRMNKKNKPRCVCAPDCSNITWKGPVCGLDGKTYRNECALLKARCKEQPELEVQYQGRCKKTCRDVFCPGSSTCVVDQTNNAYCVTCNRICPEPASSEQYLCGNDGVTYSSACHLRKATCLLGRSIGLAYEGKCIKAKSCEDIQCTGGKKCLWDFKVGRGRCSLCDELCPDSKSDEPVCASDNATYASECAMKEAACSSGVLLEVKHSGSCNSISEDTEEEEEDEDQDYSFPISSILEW

In the case of `COC(=O)C(CC#Cc1ccc2c(c1)[C@]1(C(=O)N2)[C@H](c2ccc(OCCO)cc2)N2[C@H](c3ccccc3)[C@H](c3ccccc3)OC(=O)[C@H]2[C@@H]1C(=O)NC[C@H](O)c1ccccc1)C(=O)OC`, the composite z-score (Albumin (Bos taurus)) is reported as 0.819, the composite Z-score [1] is reported as 0.0996 (inactive) and the composite z-score [2] is reported as 0.0556. The composite z-score [3] was -0.115, the composite z-score [4] was 0.497 and the composite z-score [5] was 1.97. For the same compound, the composite z-score [6] was -0.131, the composite z-score (Sam68 (KHDRBS1)) was 1.29 and the composite z-score [7] was -0.28. For the same compound, the composite z-score [8] was 1.14, the composite z-score [9] was 1.06 and the composite z-score [10] was 1.23. It also gave a composite z-score [11] of 0.751, a composite z-score [12] of 0.849 and a composite z-score [13] of 0.966. For the same compound, the composite z-score [14] was 0.387, the z-score [15] was -0.816 and the composite z-score (Lefty1) was 0.346. The composite z-score [16] was 1.16 and the z-score [17] was -1.67 (inactive).

With `Cc1ccc([C@H]2C(C(=O)O)=C[C@@H](C)N2S(=O)(=O)c2ccc(C)cc2)cc1` the composite z-score (Albumin (Bos taurus)) was 0.892, the composite Z-score [1] was 0.24 (inactive) and the composite z-score [2] was -0.0918. The composite z-score [3] was 0.069, the composite z-score [4] was 0.866 and the composite z-score [5] was 2.6. For the same compound, the composite z-score [6] was 0.166, the composite z-score (Sam68 (KHDRBS1)) was 0.821 and the composite z-score [7] was -1.55. The composite z-score [8] was -0.72, the composite z-score [9] was 1.72 and the composite z-score [10] was 1.14. It also gave a composite z-score [11] of 1.96, a composite z-score [12] of -1.29 and a composite z-score [13] of -0.742. It also gave a composite z-score [14] of -1.16, a z-score [15] of -0.321 and a composite z-score (Lefty1) of -1.15. The composite z-score [16] was 1.32 and the z-score [17] was 0.467 (inactive).

For `CCOC(=O)C[C@H]1[C@H](OC(=O)c2ccccc2-c2ccccc2)[C@@H](NC(=O)c2ccc3ccccc3c2)c2cc(OCCCO)ccc2N1C(=O)c1ccc2ccccc2n1`, the composite z-score (Albumin (Bos taurus)) was 0.43, the composite Z-score [1] was -0.666 (inactive) and the composite z-score [2] was 0.172. For the same compound, the composite z-score [3] was -0.14, the composite z-score [4] was 0.124 and the composite z-score [5] was 0.806. It also gave a composite z-score [6] of -0.106, a composite z-score (Sam68 (KHDRBS1)) of 0.744 and a composite z-score [7] of -0.0077. It also gave a composite z-score [8] of 0.406, a composite z-score [9] of 0.0868 and a composite z-score [10] of 0.635. For the same compound, the composite z-score [11] was -0.0301, the composite z-score [12] was 0.0467 and the composite z-score [13] was 0.874. The composite z-score [14] was 0.306, the z-score [15] was 0.988 and the composite z-score (Lefty1) was 0.543. The composite z-score [16] was 0.119 and the z-score [17] was 0.667 (inactive).
